# Screening data deposited in PubChem BioAssay by National Center for Advancing Translational Sciences (NCATS).
# Rows were chosen to be rich in hits. Some 21% of all compounds tested hit in one or more screens of this group.
# Shiga toxin inh = inhibitors of Shiga toxin in Vero cells | actives 9.2% (n = 290,000) | inhibition, % at 38.7 µM | Vero cells, Shiga toxin protein synthesis inhibition reporter; in the data active = inhibition mostly above about 28%, no sharp cut-off; inactive = mostly below about 43%
# Pf growth 48h = inhibits P. falciparum growth in the first generation, 48 h | P. falciparum luciferase growth in erythrocytes, 48 h | actives 5.9% (n = 310,000) | Potency, µM (doses to about 28.7 µM), usual class: inhibitors
#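 Luminescence readout; reporter = integrated firefly luciferase in P. falciparum. RBC culture at 2% hematocrit, 0.1% parasitemia final, 37 C/5% CO2; decreased signal taken as growth inhibition.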
# Pf growth 96h = P. falciparum growth inhibition at 96 hours. AID 504834. Potency, µM (doses to about 28.7 µM), usual class: inhibitors. actives 6.9% (n = 320,000). P. falciparum luciferase reporter growth, 96 h
#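 Two-generation exposure (96 h) targets delayed-death phenotype. Reporter parasites carrying integrated firefly luciferase, in red cells at 2% hematocrit and 0.05% parasitemia final, kept at 37 C, 5% CO2; luminescence loss indicates inhibition.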
# Cycloheximide cs = affects cycloheximide protein synthesis inhibition readout, counter-screen; max response, %; cell reporter, cycloheximide protein synthesis inhibition counterscreen; actives 12% (n = 300,000); in the data active = max response mostly above about 13%, no sharp cut-off; inactive = mostly below about 14%; note: read at 38.3 µM for the half of the compounds with a filed dose
# NS1 inh = influenza NS1 inhibition. Potency, µM (highest dose often 46.1 µM). actives 0.4% (n = 270,000). AID 2326; calls by dose curve; note: actives are rising curves; nearly all actives have a fitted effect of over 50% in size
#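 In this qHTS, NS1 from influenza A is expressed in budding yeast, where it slows growth. Cells are switched from glucose to 2% galactose medium (pH 6.0, -URA), treated with compound, and growth recovery is read at OD600.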
# FBPA Giardia inh = Giardia lamblia aldolase inhibition | A8B2U2 | actives 0.71% (n = 290,000) | purified Giardia FBPA | Potency, µM (series often up to 59.6 µM), hits mostly inhibitors; note: nearly all actives have a fitted effect of over 55% in size
# Target sequence (A8B2U2 whole entry, looked up): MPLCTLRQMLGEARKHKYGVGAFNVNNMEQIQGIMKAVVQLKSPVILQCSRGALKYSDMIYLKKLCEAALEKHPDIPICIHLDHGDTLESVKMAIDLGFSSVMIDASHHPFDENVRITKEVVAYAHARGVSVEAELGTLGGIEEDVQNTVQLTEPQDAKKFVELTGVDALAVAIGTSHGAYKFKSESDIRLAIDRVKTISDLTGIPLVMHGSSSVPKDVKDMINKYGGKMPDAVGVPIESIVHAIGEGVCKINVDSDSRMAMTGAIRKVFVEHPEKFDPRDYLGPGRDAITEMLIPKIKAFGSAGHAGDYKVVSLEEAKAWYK
#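 Giardia FBPA (40 nM reagent) was preincubated 10 min at RT with compound (up to 57.5 uM final), then substrate plus GAPDH/TPI/NAD/arsenate coupling system with diaphorase/resazurin was added; resorufin fluorescence (525/598 nm) was read after 20 min.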
# Flu NS1 inh = influenza NS1 function inhibition validation; shares compounds with NS1 inh; activity change, negative = inhibition, % at 32.9 µM; AID 492980; influenza NS1 function cell assay, 15-point titration; 1,400 tested, under 10 active; calls by dose curve
# PR8 titer = influenza NS1 inhibitors: inhibition of influenza A/PR/8/34 replication; actives 30% (n = 95); shares compounds with NS1 inh; virus titer (log TCID50), log10 TCID50 at 5 µM; AID 504647; MDCK infected influenza A/PR/8/34, virus titer TCID50; active compounds read low; call rule not given here
# Hits are given with their value; - = inactive; ? = inconclusive; . = not tested or not shown; [ ] = dose if it differs, or a comment. Unless noted, calls come from the whole dose curve; as a rule, active = well fitted curve in the direction sought with a large enough effect; inconclusive = small, poorly fitted or top-dose-only effect, or another doubt; inactive = no such curve, though single readings can be large; an effect the other way counts as inactive or inconclusive.
SMILES,Shiga toxin inh,Pf growth 48h,Pf growth 96h,Cycloheximide cs,NS1 inh,FBPA Giardia inh,Flu NS1 inh,others
Cc1cc(C)cc(N(C(=O)CNS(=O)(=O)c2ccccc2)C(C(=O)NCc2ccccc2)c2ccc(C)o2)c1 (stereo unspecified),-,?,-,-,10µM,-,-,
Cc1cccc(C)c1-n1c(C)cc(/C=N\Nc2ccc([N+](=O)[O-])cn2)c1C,66.7,.,-,27.8,12.6µM,-,-,
COc1ccc(C(=O)Nc2ccccc2C(=O)N2CCOCC2)cc1,-,-,-,-,-,-,.,
O=C1C2CCCN2C(c2ccc(F)cc2)N1c1ccc(Cl)cc1 (stereo unspecified),-,.,-,-,3.98µM,-,-,
Cc1onc(-c2ccccc2Cl)c1C(=O)Nc1nnc(-c2cccc([N+](=O)[O-])c2)s1,-,?,?,-,10µM,?,-,
Cc1ccc(NC(=S)NNC(=S)NC2CCCCC2)cc1,-,-,-,-,.,-,.,
CCc1nnc(NS(=O)(=O)c2ccc(NC(=O)c3cc(Cl)ccc3[N+](=O)[O-])cc2)s1,-,-,-,-,11µM,-,-,PR8 titer=-
O=C(O)CC/C(=C\c1cccc(NC(=O)c2ccccc2Cl)c1)c1nc2ccccc2s1,-,-,-,-,?,-,-,
Nc1ccc(C(=O)NCCCCCCNC(=O)c2ccc(N)cc2)cc1,-,-[0.00184 µM],?,-,-,-,.,
COC(=O)C(O)(c1c(C)[nH]n(-c2ccccc2)c1=O)C(F)(F)F (stereo unspecified),-,-,?,-,8.9µM,-,?,
COc1ccc(C(=O)NCc2ccon2)cc1OC1CCN(C(C)C)CC1,-,-,-,-,-,-,.,
COc1ccccc1C(=O)NCCC(=O)N1CCN(c2cccc(C(F)(F)F)c2)CC1,.,?,-,.,.,.,.,
COc1ccc(/C=C\C(=O)NCc2ccc3c(c2)cc(C)n3C)cc1OC,-,?,?,-,11µM,?,-,PR8 titer=-
Cc1[nH]c2ccc(-c3nnc(SCC(=O)NCc4ccco4)n3Cc3ccccc3)cc2c1C,-,.,?,-,3.55µM,-,-,
COCc1nc2ccccc2n1Cc1ccc(Br)cc1,-,?,-[5.75 µM],-,-,-,.,
O=S(=O)(Cc1ccccc1)N1CCN(Cc2ccc(F)cc2Cl)CC1,-,-,-,-,-,.,.,
CCOC(=O)c1sc(NC(=O)c2cc3c(s2)CCC(C)C3)nc1C (stereo unspecified),-,.,-,-,-,-,.,
Cc1nc(NCc2ccccc2)c2nc(-c3ccccc3)n(CCCN3CCCCC3C)c2n1 (stereo unspecified),.,.,.,.,.,-,.,
FC(F)Oc1ccc(/C=N/c2c(-c3ccc(OC(F)F)cc3)nc3n2CCS3)cc1,-,?,-,-,13µM,-,-,
Cc1ccccc1N1C(=O)NC(=O)/C(=C\c2ccc3c(c2)CCCN3Cc2ccccc2)C1=O,-,-,-,-,?,-,-,
COc1cc(/C=C/C(=O)O)cc(S(=O)(=O)Nc2ccccc2Oc2ccccc2)c1OC,-,?,-,-,?,-,-,
COc1ccc(C(CC(=O)Nc2ccccn2)N2Cc3ccccc3C2=O)cc1OC (stereo unspecified),-,-,-,-,-,-,.,
COC(=O)C1=C(C(=O)OC)[C@@H]2N(C)c3ccc(OC)cc3[C@@]23C[C@@H](C(=O)OC)N(C(C)=O)C3=N1,.,.,.,.,.,-[12.9 µM],.,
COc1ccc(C(=O)N/C(=C\c2ccccc2)C(=O)Nc2cccc(C(=O)O)c2)cc1,-,-,?,-,10µM,-,-,
CCOC(=O)c1cnn2c(N)c(C#N)nnc12,-,-,?,-,5.01µM,-,-,
SMILES,Shiga toxin inh,Pf growth 48h,Pf growth 96h,Cycloheximide cs,NS1 inh,FBPA Giardia inh,Flu NS1 inh,others
COc1ccccc1-n1c(SCC(=O)N2CCCC2)nc2cccnc21,-,-,-,-,2µM,-,-,
CC(=O)N1C2(C=CC1(C)C(=O)NCc1cc(F)cc(C(F)(F)F)c1)CCCCC2 (stereo unspecified),.,.,.,.,.,-,.,
O=[N+]([O-])c1ccccc1NCc1c(O)ccc2ccccc12,-,?,?,-,8.9µM,?,-,
CC(C)OC(=O)/C(=C\C=C\c1ccccc1)NC(=O)c1ccccc1,-,11.7µM,-,-,?,-,-,
CC(C)=CCN1CCN(Cc2cn(C(C)C)c3ccccc23)CC1CCO (stereo unspecified),-,?,?,-,11µM,-,-,
COC(=O)c1ccc(C(NC(=O)OCc2ccccc2)/C(F)=C/[C@@H](C)C(=O)NCCO)cc1 (stereo partly specified),.,.,.,.,.,-,.,
O=C(NCc1ccc2c(c1)OCO2)C12CN(Cc3ccccc3)CC1C(c1cccc([N+](=O)[O-])c1)=NO2 (stereo unspecified),-,9.3µM,?,-,13µM,-,-,
CN(C)c1ccc(/C=C(/NC(=O)c2ccccc2)C(=O)NCCCn2ccnc2)cc1,-,-,?,-,-,.,.,
Brc1ccc(C2Nc3cccc4cccc(c34)N2)o1,-,-,-,-,?,?,-,
CCOc1cc(/C=N/Nc2nc(-c3cccc(S(=O)(=O)N4CCCC4)c3)cs2)ccc1O,-,9.3µM,10µM,-,10µM,-,-,
NNC(=O)CNC(c1ccccc1)c1cc(Br)ccc1NC(=O)c1ccc(Br)cc1 (stereo unspecified),-,8.3µM,-,-,7.1µM,-,-,
COC(=O)c1sccc1NC(=S)N1CCN(c2cccc(C)c2C)CC1,-,?,-,-,-,-,.,
CCC(C)(C)n1nnnc1C(c1cc2cc(OC)c(OC)cc2[nH]c1=O)N1CCc2ccccc21 (stereo unspecified),-,1.04µM,?,-,14.1µM,-,?,
COC(=O)CN1C(=S)N(Cc2ccccc2)C(=O)C1CC(=O)Nc1ccc(Br)cc1 (stereo unspecified),-,14.7µM,?,-,11.2µM,-,-,
CCN1C(=O)Cc2cc(S(=O)(=O)NCCc3ccccc3)ccc21,-,?,-,-,-,-,.,
O=C(CSc1nc(O)c(Cc2ccccc2)c(=O)[nH]1)N1CCOCC1,-,?,-,-,?,-,-,PR8 titer=-
CC(=O)Oc1ccc2c(c1)O/C(=C\c1ccncc1)C2=O,-,-,?,-,-,-,.,
COc1ccccc1CNC(=O)COC(=O)c1ccc2c(=O)n3c(nc2c1)CCCCC3,.,-,-,.,.,.,.,
CSc1ccccc1NC(=O)Cn1nc([N+](=O)[O-])c(Cl)c1C,-,-,-,-,-,-,.,
O=S(=O)(c1ccc(Cl)cc1)N1CC1c1ccccc1 (stereo unspecified),-,-,-,-,?,-,.,
S=c1[nH]nc(C2CCCCC2)o1,-,-,-,-,.,?,.,
CC(=O)c1c(C)[nH]c(C(=O)OCC(=O)N2CCc3ccccc32)c1C,-,-,-,24,4.5µM,-,-,
